Among all 5,600 compounds or so, about 150 (2.7%) showed an effect of 50% or more. Only a selection was taken, and strong results are over-represented in it overall.
Key:
[1] = molecular target: T1, Protein deacetylase HDAC6 (Homo sapiens) (UniProt Q9UBN7); details: at 10 µM
T1 sequence (whole entry): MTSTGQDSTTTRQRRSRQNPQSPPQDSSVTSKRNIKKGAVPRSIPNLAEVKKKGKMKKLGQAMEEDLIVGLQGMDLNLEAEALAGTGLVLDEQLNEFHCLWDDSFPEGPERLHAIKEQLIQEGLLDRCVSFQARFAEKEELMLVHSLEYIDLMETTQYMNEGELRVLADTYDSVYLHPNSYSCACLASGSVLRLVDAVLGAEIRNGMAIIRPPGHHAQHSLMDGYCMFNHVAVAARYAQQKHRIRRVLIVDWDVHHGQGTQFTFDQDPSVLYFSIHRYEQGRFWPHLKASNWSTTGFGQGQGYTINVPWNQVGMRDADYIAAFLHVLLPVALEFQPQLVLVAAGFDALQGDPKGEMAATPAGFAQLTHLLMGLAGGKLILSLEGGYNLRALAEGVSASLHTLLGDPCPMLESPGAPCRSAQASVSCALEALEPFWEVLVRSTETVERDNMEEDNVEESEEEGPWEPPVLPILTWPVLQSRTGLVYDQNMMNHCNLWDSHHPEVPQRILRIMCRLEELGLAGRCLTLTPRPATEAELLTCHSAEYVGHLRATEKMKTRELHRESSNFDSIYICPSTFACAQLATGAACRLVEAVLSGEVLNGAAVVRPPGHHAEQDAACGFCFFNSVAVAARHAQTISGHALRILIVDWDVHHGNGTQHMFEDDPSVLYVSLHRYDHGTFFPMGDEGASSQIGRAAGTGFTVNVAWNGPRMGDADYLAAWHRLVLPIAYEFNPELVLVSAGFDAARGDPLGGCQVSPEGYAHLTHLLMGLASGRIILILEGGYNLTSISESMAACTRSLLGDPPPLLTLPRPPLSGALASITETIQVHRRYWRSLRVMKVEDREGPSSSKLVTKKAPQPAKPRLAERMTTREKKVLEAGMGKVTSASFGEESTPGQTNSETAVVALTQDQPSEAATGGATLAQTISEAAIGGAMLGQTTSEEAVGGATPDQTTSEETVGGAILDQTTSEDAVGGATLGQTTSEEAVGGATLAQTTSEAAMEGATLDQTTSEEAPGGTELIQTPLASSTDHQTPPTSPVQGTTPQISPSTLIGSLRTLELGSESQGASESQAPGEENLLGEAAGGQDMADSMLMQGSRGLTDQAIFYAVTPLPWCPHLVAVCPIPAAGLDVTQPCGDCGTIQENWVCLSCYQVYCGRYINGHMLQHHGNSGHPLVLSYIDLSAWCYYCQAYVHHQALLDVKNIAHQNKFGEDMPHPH

[2] = molecular target: Protein deacetylase HDAC6 (Homo sapiens) (UniProt Q9UBN7); details: at 10 µM; remark: listed apart in the source

Compound: CN(CCc1ccc(Cl)c(Cl)c1)CCN1CCCC1
- inhibition [1]: 3.41%

Compound: O=C(NCC1CN(c2ccc(N3CCOCC3=O)cc2)C(=O)O1)c1ccc(Cl)s1 (stereo not drawn)
- inhibition [1]: 2.41%

Compound: Cc1cc(C)c(N)c(C#Cc2cccc(F)c2)n1
- inhibition [1]: 93%

Compound: COc1cc2c(cc1OC)CN(C(=O)[C@@H](NCc1ccncc1)C(C)(C)C)CC2
- inhibition [1]: -4.01%

Compound: O=C1C[C@@H](c2ccccc2)Oc2cc(O)cc(O)c21
- inhibition [1]: 4%

Compound: NC(=O)CCCCn1ccc(/N=C(\N)NCC(F)(F)F)n1
- inhibition [1]: -7.78%

Compound: COc1ccc(-c2nc(N3CCOCC3)c3sc(CN(C)c4ncc(C(=O)NO)cn4)cc3n2)cn1
- inhibition [1]: 97.1%

Compound: O=C(/C=C/C=C/c1ccc2c(c1)OCO2)N1CCCCC1
- inhibition [1]: 61.2%

Compound: C=C1/C(=C\C=C2/CCC[C@]3(C)[C@@H]([C@H](C)OCCC(C)(C)O)CC[C@@H]23)C[C@@H](O)C[C@@H]1O
- inhibition [1]: 1.22%

Compound: O=C1c2ccccc2C(=O)C1c1ccc(Cl)cc1
- inhibition [1]: -0.61%

Compound: CC(=O)CC(=O)O
- inhibition [1]: -2.94%

Compound: O=C(O)c1ccccc1Nc1ccc(CCc2ccc(Cl)c(Cl)c2)cc1
- inhibition [1]: -6.85%

Compound: COc1ccc(/C=C/C(=O)/C=C(O)/C=C/c2ccc(OC)c(OC)c2)cc1OC
- inhibition [1]: 4.07%

Compound: Nc1nccs1
- inhibition [1]: -0.93%

Compound: COc1cc2ncnc(Nc3cccc(Br)c3)c2cc1OC
- inhibition [1]: -6.11%

Compound: CC(=O)/N=c1/sc(S(N)(=O)=O)nn1C
- inhibition [1]: 0.67%

Compound: CCC[C@@]1(CCc2ccccc2)CC(O)=C([C@H](CC)c2cccc(NS(=O)(=O)c3ccc(C(F)(F)F)cn3)c2)C(=O)O1
- inhibition [1]: -1.6%

Compound: O=C(O)CCCN1C(=O)c2cccc3cccc(c23)C1=O
- inhibition [1]: -1.41%

Compound: CS(=O)(=O)N(Cc1ccco1)CC(O)Cn1c2ccccc2c2ccccc21 (stereo not drawn)
- inhibition [1]: -5.79%

Compound: CCOc1ccc(-n2c([C@@H](C)N(Cc3cccnc3)C(=O)Cc3ccc(OC(F)(F)F)cc3)nc3ncccc3c2=O)cc1
- inhibition [1]: -2.97%

Compound: COc1ccc(-c2coc3cc(O)cc(O)c3c2=O)cc1
- inhibition [1]: 63.1%

Compound: Oc1ccc(OCc2ccccc2)cc1
- inhibition [1]: 87%

Compound: CC(C)(C)[C@H]1CC[C@H](CC2=C(O)C(=O)c3ccccc3C2=O)CC1
- inhibition [1]: 4.06%

Compound: C[C@@]1(F)[C@H](O)[C@@H](CO)O[C@H]1n1ccc(N)nc1=O
- inhibition [1]: -2.29%

Compound: COc1cc(C(=O)OCCCN2CCCN(CCCOC(=O)c3cc(OC)c(OC)c(OC)c3)CC2)cc(OC)c1OC
- inhibition [1]: -3.62%

Compound: Cc1ccc(C(=O)C(C)CN2CCCCC2)cc1 (stereo not drawn)
- inhibition [1]: 4.79%

Compound: CC(C)n1nccc1-c1ncccc1COc1cccc(O)c1C=O
- inhibition [1]: 0.21%

Compound: CC(=O)N[C@H]1[C@H]([C@H](O)[C@H](O)CO)O[C@](O)(C(=O)O)C[C@@H]1O
- inhibition [1]: -7.16%

Compound: C#Cc1cccc(Nc2ncnc3cc(OCCOC)c(OCCOC)cc23)c1
- inhibition [1]: 1.06%

Compound: Cc1ccccc1/N=N/c1ccc(/N=N/c2c(O)ccc3ccccc23)c(C)c1
- inhibition [1]: 0.88%

Compound: Cc1ccc(O)c(/N=N/c2ccccc2)n1
- inhibition [1]: 99.5%

Compound: CCN1C(=O)CNc2ncc(-c3ccc(-c4nc[nH]n4)nc3C)nc21
- inhibition [1]: 0.29%

Compound: Nc1ccc(/N=N/c2ccccc2)c(N)n1
- inhibition [1]: 78.3%

Compound: O=C(O)/C=C\c1c[nH]cn1
- inhibition [1]: -0.7%

Compound: CCCCCCCCCCCCCCCCCCCCCC(=O)Nc1ccn([C@@H]2O[C@H](CO)[C@@H](O)[C@@H]2O)c(=O)n1
- inhibition [1]: -7.93%

Compound: CS(=O)(=O)N1CCN(Cc2cc3nc(-c4cccc5[nH]ncc45)nc(N4CCOCC4)c3s2)CC1
- inhibition [1]: 3.78%

Compound: C[C@H](NCc1ccc(OCc2ccccc2F)cc1)C(N)=O
- inhibition [1]: 69.9%

Compound: C[C@@H]1O[C@@]2(CS1)CN1CCC2CC1.C[C@H]1O[C@]2(CS1)CN1CCC2CC1
- inhibition [1]: -5.94%

Compound: O=C(O)C1CCCN(CCC=C(c2ccccc2)c2ccccc2)C1 (stereo not drawn)
- inhibition [1]: -1.71%

Compound: Cc1ccc(-c2ccc(F)cc2COc2ccc(CCC(=O)O)cc2)cc1
- inhibition [1]: 2.57%

Compound: O=C(NCc1ccc(F)cc1)N1CCN2C(=O)OC(c3ccccc3)(c3ccccc3)C2C1 (stereo not drawn)
- inhibition [1]: -3.2%

Compound: CCC(C(=O)O)c1ccc(CC(C)C)cc1 (stereo not drawn)
- inhibition [1]: 5.56%

Compound: Cc1sc(C)c(C(=O)NC2(c3ccc(C(=O)O)cc3)CC2)c1Cc1ccc(C(F)(F)F)cc1
- inhibition [1]: 3.37%

Compound: O=C(NCc1ccc2c(c1)OCO2)c1c(Cl)cccc1Cl
- inhibition [1]: 3.64%

Compound: Cc1c(CN2CCN(C(=O)[C@H](C)O)CC2)sc2c(N3CCOCC3)nc(-c3cnc(N)nc3)nc12
- inhibition [1]: -2.64%

Compound: hemin, CHEMBL5308479
- inhibition [2]: 13.1%

Compound: CCCC[C@@H](NC(=O)[C@@H](Cc1cn(C(=O)OC)c2ccccc12)NC(=O)[C@H](CC(C)(C)C)NC(=O)N1[C@H](C)CCC[C@@H]1C)C(=O)O
- inhibition [1]: -9.33%

Compound: CCCCNc1ncc2c(-c3ccc(CN4CCN(C)CC4)cc3)cn([C@H]3CC[C@H](O)CC3)c2n1
- inhibition [1]: 5.61%
